# Source: PMC4336329 (PLoS ONE, 2015)
# About 2,200 (0.71%) of roughly 310,000 compounds showed an effect of 50% or more. Effects have a minus sign here. The sample holds strong results, similar compounds and a random draw of the others, so the mix is not that of the screen.
# Molecular target: human ether-à-go-go-related gene (hERG) potassium channel (human, UniProt Q12809)
# Test: primary screen, population patch clamp on CHO cells stably expressing hERG; higher = less effect of the substance
# Chain of human ether-à-go-go-related gene (hERG) potassium channel (Q12809 whole entry, looked up): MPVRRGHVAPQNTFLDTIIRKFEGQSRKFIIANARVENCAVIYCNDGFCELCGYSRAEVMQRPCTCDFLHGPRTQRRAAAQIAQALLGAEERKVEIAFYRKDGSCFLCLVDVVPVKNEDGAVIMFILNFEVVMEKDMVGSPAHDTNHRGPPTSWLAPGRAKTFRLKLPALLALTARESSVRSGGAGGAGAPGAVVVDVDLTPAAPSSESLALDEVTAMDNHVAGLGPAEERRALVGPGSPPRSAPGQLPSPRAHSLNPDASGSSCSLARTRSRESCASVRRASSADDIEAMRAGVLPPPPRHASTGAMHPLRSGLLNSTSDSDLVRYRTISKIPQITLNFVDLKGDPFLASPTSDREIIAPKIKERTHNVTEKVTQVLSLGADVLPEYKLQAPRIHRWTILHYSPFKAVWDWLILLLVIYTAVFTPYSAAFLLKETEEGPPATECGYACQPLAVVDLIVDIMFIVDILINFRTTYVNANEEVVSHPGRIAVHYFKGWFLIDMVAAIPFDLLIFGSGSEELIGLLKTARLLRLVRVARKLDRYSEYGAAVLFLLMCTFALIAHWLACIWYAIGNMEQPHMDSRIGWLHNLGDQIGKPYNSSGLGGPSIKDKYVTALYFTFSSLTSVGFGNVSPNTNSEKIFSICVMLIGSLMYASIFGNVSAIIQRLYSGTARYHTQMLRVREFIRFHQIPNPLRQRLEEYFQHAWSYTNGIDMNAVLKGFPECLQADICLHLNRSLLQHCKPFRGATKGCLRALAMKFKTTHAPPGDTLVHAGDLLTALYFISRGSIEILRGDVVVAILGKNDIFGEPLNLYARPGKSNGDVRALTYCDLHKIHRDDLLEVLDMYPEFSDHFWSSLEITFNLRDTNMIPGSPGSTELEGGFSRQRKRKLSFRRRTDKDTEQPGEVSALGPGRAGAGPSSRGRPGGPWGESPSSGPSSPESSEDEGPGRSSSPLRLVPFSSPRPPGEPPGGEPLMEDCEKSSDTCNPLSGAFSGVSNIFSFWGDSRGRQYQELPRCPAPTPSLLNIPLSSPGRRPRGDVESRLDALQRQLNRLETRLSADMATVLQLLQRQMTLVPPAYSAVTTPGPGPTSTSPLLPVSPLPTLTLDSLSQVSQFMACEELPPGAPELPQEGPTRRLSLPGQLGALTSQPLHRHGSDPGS
row,SMILES,"hERG current change (%, negative = inhibition) at 1uM [%]"
1,c1csc(-c2nnc(NC3CCCCC3)c3ccccc23)c1,-40.8
2,Cc1ccc(-c2cc(C(=O)NCCc3ccccn3)c3ccccc3n2)c(C)c1,-13.8
3,CCN1CCN(CCCNC(=O)CCc2nc(-c3ccc(OC)cc3)no2)CC1,6.54
4,COc1ccccc1NCC(=O)N/N=C/c1cccnc1,4.49
5,O=C(Nc1ccccc1N1CCN(C(=O)c2ccc(Cl)cc2)CC1)c1ccc(Br)cc1,-4.26
6,Cc1cc(N2CCN(c3ccc(F)cc3)CC2)n2ncnc2n1,-14.8
7,O=C1NC(=Nc2cccc([N+](=O)[O-])c2)SC1(CO)CO,2.12
8,O=S(=O)(NCCN1CCCC1)c1ccc(Br)cc1,3.89
9,COCCCNC(=O)c1cc2c(=O)n3cccc(C)c3nc2n(C(C)C)c1=N,-46.1
10,O=C(NCCCCC(NC(=O)c1ccc([N+](=O)[O-])cc1)C(=O)O)c1ccc([N+](=O)[O-])cc1 (stereo not shown),-6.29
11,COc1ccc(OC)c(CN2CCN(Cc3cc(=O)oc4cc(O)ccc34)CC2)c1,-67
12,CCOC(=O)/C(N=Nc1sc(C(=O)OC)c(C)c1C(=O)OCC)=C(\O)CCl,14.4
13,COc1cc(/C=C/C(=O)OCC(=O)N2CCCc3ccccc32)ccc1OCC#N,14.6
14,O=C(Cc1ccccc1)NC1CCN(C(=O)NCc2ccccc2)CC1,-8.61
15,O=C(/C=C/c1ccc(Cl)cc1)N1CCN(c2ccccc2[N+](=O)[O-])CC1,-33.6
16,CCC1(C)Cc2ccccc2-c2nc3n(c(=O)c21)CCS3 (stereo not shown),12
17,CCOC(=O)C1(Cc2ccccc2C(F)(F)F)CCN(C(C)CCn2cccn2)CC1 (stereo not shown),-40.8
18,CCOc1ccc(Br)cc1C1C(C(=O)OC)=C(N)Oc2cc(N(C)C)ccc21 (stereo not shown),16.6
19,COc1cc(/C=N/NC(=O)c2ccc3nc[nH]c3c2)cc(OC)c1OC,10.6
20,CNC(=O)C1=C(C)Nc2nc3ccccc3n2C1c1ccc(F)cc1 (stereo not shown),7.95

row,SMILES,"hERG current change (%, negative = inhibition) at 1uM [%]"
1,CCCCN(C(=O)COC(=O)c1ccc(C=O)cc1)c1c(N)n(CCC)c(=O)[nH]c1=O,11
2,O=C(CCN1CCCCC1)NCC(=O)Nc1ccc(Br)cc1C(=O)c1ccccc1,-78.1
3,O=C(C1CCC1)N1CCN(c2ccnc3cc(Cl)ccc23)CC1,-59.6
4,CCOCCCn1c(=NC(C)=O)c(C#N)cc2c(=O)n3cccc(C)c3nc21,-7.46
5,O=C1C=C(NCc2ccc3c(c2)OCO3)CC(c2ccccc2)C1 (stereo not shown),-81.9
6,CC(=O)NCCc1nc(-c2ccc(Cl)cc2)no1,10.3
7,c1cnc2ccc(C(c3nnnn3C3CCCCC3)N3CCN(C4CCCCC4)CC3)cc2c1 (stereo not shown),-87
8,CN1CCC(=O)N([C@H](CSc2ccc(Br)cc2)c2ccccc2)CC1,-89.8
9,OCCC1CN(Cc2nc3ccccc3s2)CCN1CCc1ccccc1 (stereo not shown),-58.3
10,C/C(=N\OC(=O)c1ccc(Cl)cc1)c1nccs1,9.4
11,Cc1nc(NC(=O)c2ccccc2)sc1C,16.6
12,COc1cccc(CN2CCNC(=O)C2CC(=O)N2CCCCO2)c1OC (stereo not shown),7.47
13,Cn1ccnc1SCC(=O)Nc1cc(C(F)(F)F)ccc1N1CCOCC1,-0.591
14,CCOC(=O)CSc1nc(Cc2ccccc2)nc2ccccc12,3.08
15,CC(=O)Nc1ccc(CN2CCC(CO)(CCOc3ccccc3)CC2)cc1,-43.8
16,CCOc1ccc(C(=O)C2CCN(C(=O)c3ccc([N+](=O)[O-])cc3)CC2)cc1,-81.1
17,COc1ccccc1N1C(=O)[C@@H]2[C@H](C1=O)[C@H](C(=O)c1ccc(OC(C)=O)cc1)N1N=CC=C[C@@H]21,15.9
18,O=C(c1ccc(O)cc1)c1ccc(Cl)cc1,-3.35
19,C#CCCOC(=O)N1C2=NC(C(=O)OC)=C(C(=O)OC)[C@@H]3N(C)c4ccc(OC)cc4[C@]23C[C@H]1C(=O)OC,-0.338
20,O=C(CN1CCN(C(=O)c2cccs2)CC1)Nc1ccc(Br)cc1,-68.2

row,SMILES,"hERG current change (%, negative = inhibition) at 1uM [%]"
1,Cc1ccc(CN2CCC(c3nc4ccc(Cl)cc4[nH]3)CC2)cc1,-91.8
2,CN1CCN(NC(=O)CN(C)S(=O)(=O)c2cc(Cl)ccc2Cl)CC1,6.96
3,CCCCC(=O)N1CCN(c2ccc(OC)cc2[N+](=O)[O-])CC1,-54.5
4,CCOCCCNC(c1ccccc1)c1ccncc1 (stereo not shown),15.3
5,CCOC(=O)N1CCN(C(=O)c2sc3nc(-c4ccc(F)cc4)cn3c2C)CC1,-22.3
6,CCN(CC)CCN(C(=O)c1ccc([N+](=O)[O-])cc1)c1nc2c(OC)cccc2s1.Cl,-53.4
7,CCOC(=O)c1ccc(NC(=O)Nc2cccc(C)n2)cc1,10
8,Cc1ccc(C(=O)NC2CC3CCCC(C2)N3Cc2ccccc2)cc1 (stereo not shown),-6.55
9,CCOc1ccc(NC(=O)COc2ccc3c(c2)OCO3)cc1,7.57
10,CC(C)(C)c1ccc(C(=O)O/N=C(\N)c2ccccn2)cc1,13.9
11,Cc1cccn2c(=O)c3cc(S(=O)(=O)c4ccccc4)c(=N)n(Cc4ccco4)c3nc12,5.3
12,CC1CC(C)CN(C(=O)c2cc3cc(Br)cc(Br)c3o2)C1 (stereo not shown),11.6
13,COc1cc(OC)cc(C(=O)NCC(=O)Nc2ccc(C)c(Cl)c2)c1,12.6
14,OCC1(CCCc2ccccc2)CCN(Cc2ccc(F)cc2)CC1,-25.3
15,O=C(O)CC1(CC(=O)Nc2ccc(C(F)(F)F)cc2)CCCC1,15.6
16,O=C(Cc1csc(NC(=O)Nc2cccc(Cl)c2)n1)NCc1cccnc1,-44.2
17,Cc1cccc(C)c1NC(=O)CCCSc1nnc(N)s1,8.09
18,Cc1cc(=O)[nH]c(SCC(=O)c2ccc(C)c(C)c2)n1,18.1
